Where a name gives a salt, the structure may show the parent alone.
Legend:
Settings in all cases: treatment time: 24 h
WPMY1-GM130-SQSTM1 [1] = assay: lowest phenotypically active concentration; higher = less potent
Method in brief: (§1)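 Fifteen gene-edited A549, HepG2 and WPMY1 reporter lines (BFP segmentation plus GFP and RFP/FusionRed markers) were treated at 0.3, 1, 3 or 9 µM for 24 h, four wells each, then imaged live. Live-cell features per well were normalised to DMSO control wells. Deviation required ≥3 of 4 wells beyond the 95th percentile of DMSO Euclidean distances, and reproducibility required median replicate Pearson correlation above the 95th percentile of non-replicates. Phenotypic activity needed both criteria.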

A549-ACTB-RAB5A = assay: phenotypically active (imaging signature differs from DMSO and reproducible) at any of 0.3-9 uM (binary (1 = active, 0 = inactive)); higher = active
Method in brief: as §1

A549-CANX-COX4 = assay: as above
Method in brief: as §1

A549-GM130-SQSTM1 = assay: as above
Method in brief: as §1

A549-TP53BP1-CLTA = assay: as above
Method in brief: as §1

A549-TUBA1B-RELA = assay: as above
Method in brief: as §1

HepG2-ACTB-RAB5A = assay: as above
Method in brief: as §1

HepG2-CANX-COX4 = assay: as above
Method in brief: as §1

HepG2-GM130-SQSTM1 = assay: as above
Method in brief: as §1

HepG2-TP53BP1-CLTA = assay: as above
Method in brief: as §1

HepG2-TUBA1B-RELA = assay: as above
Method in brief: as §1

WPMY1-ACTB-RAB5A [2] = assay: as above
Method in brief: as §1

WPMY1-CANX-COX4 [3] = assay: as above
Method in brief: as §1

WPMY1-GM130-SQSTM1 [4] = assay: as above
Method in brief: as §1

WPMY1-TP53BP1-CLTA = assay: as above
Method in brief: as §1

WPMY1-TUBA1B-RELA = assay: as above
Method in brief: as §1

WPMY1-ACTB-RAB5A [5] = assay: lowest phenotypically active concentration; higher = less potent
Method in brief: as §1

WPMY1-CANX-COX4 [6] = assay: as above
Method in brief: as §1

Structure (SMILES) | lowest phenotypically active concentration (WPMY1-GM130-SQSTM1 [1]) [µM] | phenotypically active (A549-ACTB-RAB5A) | phenotypically active (A549-CANX-COX4) | phenotypically active (A549-GM130-SQSTM1) | phenotypically active (A549-TP53BP1-CLTA) | phenotypically active (A549-TUBA1B-RELA) | phenotypically active (HepG2-ACTB-RAB5A) | phenotypically active (HepG2-CANX-COX4) | phenotypically active (HepG2-GM130-SQSTM1) | phenotypically active (HepG2-TP53BP1-CLTA) | phenotypically active (HepG2-TUBA1B-RELA) | phenotypically active (WPMY1-ACTB-RAB5A [2]) | phenotypically active (WPMY1-CANX-COX4 [3]) | phenotypically active (WPMY1-GM130-SQSTM1 [4]) | phenotypically active (WPMY1-TP53BP1-CLTA) | phenotypically active (WPMY1-TUBA1B-RELA) | lowest phenotypically active concentration (WPMY1-ACTB-RAB5A [5]) [µM] | lowest phenotypically active concentration (WPMY1-CANX-COX4 [6]) [µM]
O=C1C=C(O)C(=O)c2ccccc21 [2-Hydroxy-[1,4]naphthoquinone] | ≤ 0.3 | 0 (inactive) | 0 (inactive) | 0 (inactive) | 0 (inactive) | 0 (inactive) | 0 (inactive) | 0 (inactive) | 0 (inactive) | 0 (inactive) | 0 (inactive) | 0 (inactive) | 0 (inactive) | 1 (active) | 0 (inactive) | 0 (inactive) |  | 
CCCCc1c(O)n(-c2ccccc2)n(-c2ccccc2)c1=O [phenylbutazone] | ≤ 0.3 | 0 (inactive) | 0 (inactive) | 0 (inactive) | 0 (inactive) | 0 (inactive) | 0 (inactive) | 0 (inactive) | 0 (inactive) | 0 (inactive) | 0 (inactive) | 0 (inactive) | 0 (inactive) | 1 (active) | 0 (inactive) | 0 (inactive) |  | 
CNCC(O)c1ccc(OC(=O)C(C)(C)C)c(OC(=O)C(C)(C)C)c1 (stereo not drawn) [dipivefrine] | 9 | 0 (inactive) | 0 (inactive) | 0 (inactive) | 0 (inactive) | 0 (inactive) | 0 (inactive) | 0 (inactive) | 0 (inactive) | 0 (inactive) | 0 (inactive) | 0 (inactive) | 0 (inactive) | 1 (active) | 0 (inactive) | 0 (inactive) |  | 
NCCCCNS(=O)(=O)c1ccc2c(Cl)cccc2c1 [W-13 hydrochloride] | 9 | 0 (inactive) | 0 (inactive) | 0 (inactive) | 0 (inactive) | 0 (inactive) | 0 (inactive) | 0 (inactive) | 0 (inactive) | 0 (inactive) | 0 (inactive) | 1 (active) | 1 (active) | 1 (active) | 0 (inactive) | 1 (active) | 9 | 9
NS(=O)(=O)C#Cc1ccccc1 [pifithrin-mu] | 9 | 0 (inactive) | 0 (inactive) | 0 (inactive) | 0 (inactive) | 0 (inactive) | 0 (inactive) | 0 (inactive) | 1 (active) | 0 (inactive) | 0 (inactive) | 0 (inactive) | 0 (inactive) | 1 (active) | 0 (inactive) | 1 (active) |  | 
COc1ccnc(CS(=O)c2nc3cc(OC(F)F)ccc3[nH]2)c1OC (stereo not drawn) [pantoprazole] |  | 0 (inactive) | 0 (inactive) | 0 (inactive) | 0 (inactive) | 0 (inactive) | 0 (inactive) | 0 (inactive) | 0 (inactive) | 0 (inactive) | 0 (inactive) | 1 (active) | 0 (inactive) | 0 (inactive) | 0 (inactive) | 0 (inactive) | ≤ 0.3 | 
CC(C)C(=O)Nc1ccc([N+](=O)[O-])c(C(F)(F)F)c1 [flutamide] | 9 | 0 (inactive) | 0 (inactive) | 0 (inactive) | 0 (inactive) | 0 (inactive) | 0 (inactive) | 0 (inactive) | 0 (inactive) | 0 (inactive) | 0 (inactive) | 0 (inactive) | 0 (inactive) | 1 (active) | 0 (inactive) | 0 (inactive) |  | 
Cn1cnc(N)c2ncnc1-2 [3-Methyladenine] |  | 0 (inactive) | 0 (inactive) | 0 (inactive) | 0 (inactive) | 0 (inactive) | 0 (inactive) | 0 (inactive) | 0 (inactive) | 0 (inactive) | 0 (inactive) | 1 (active) | 0 (inactive) | 0 (inactive) | 0 (inactive) | 0 (inactive) | 1 | 
Cc1cc2c(s1)Nc1ccccc1N=C2N1CCN(C)CC1 [Olanzapine] |  | 0 (inactive) | 0 (inactive) | 0 (inactive) | 0 (inactive) | 0 (inactive) | 0 (inactive) | 0 (inactive) | 0 (inactive) | 0 (inactive) | 1 (active) | 0 (inactive) | 0 (inactive) | 0 (inactive) | 0 (inactive) | 0 (inactive) |  | 
Nc1ncnc2c1c(COc1cccc(Cl)c1)nn2C1CCOCC1 |  | 0 (inactive) | 0 (inactive) | 0 (inactive) | 0 (inactive) | 0 (inactive) | 0 (inactive) | 0 (inactive) | 0 (inactive) | 1 (active) | 0 (inactive) | 0 (inactive) | 0 (inactive) | 0 (inactive) | 0 (inactive) | 0 (inactive) |  | 
O=S(=O)(NCCCCCCc1ccccc1)c1cccc2c(Cl)cccc12 |  | 0 (inactive) | 0 (inactive) | 0 (inactive) | 0 (inactive) | 0 (inactive) | 0 (inactive) | 0 (inactive) | 0 (inactive) | 0 (inactive) | 1 (active) | 1 (active) | 1 (active) | 0 (inactive) | 0 (inactive) | 0 (inactive) | ≤ 0.3 | ≤ 0.3
CCCN[C@H]1CCc2nc(N)sc2C1 [pramipexole] | 9 | 0 (inactive) | 0 (inactive) | 0 (inactive) | 0 (inactive) | 0 (inactive) | 0 (inactive) | 0 (inactive) | 0 (inactive) | 0 (inactive) | 0 (inactive) | 0 (inactive) | 0 (inactive) | 1 (active) | 0 (inactive) | 0 (inactive) |  | 

— the supplement of paper PMC7411054
